Experimental data reported in PubChem BioAssay.
Calls of active or inactive are those of the source. Unless noted, how the calls were made is not given here.

How the values were obtained:
[1] = test system: Wnt5a (protein binding on small-molecule microarray); assay: small molecules binding Wnt5a protein – biophysical, small-molecule microarray, 635/667 nm fluorescence, primary screen (AID 1142); conditions: 635 nm fluorescence, higher = more signal;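 further: fluorescence read at 667 nm with signal to noise per printed feature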
[2] = ATP-based viability of Huh7 replicon cells – cell-based, CellTiter-Glo luminescence, basal, 48 h, cytotoxicity control for HCV replication inhibitor project, primary screen (AID 1143); conditions: higher = more signal, called active from +8 up or from −8 down;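 further: Huh7 hepatoma cells carrying a hepatitis C replication reporter with no stimulus; test concentration not given here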
[3] = Pseudomonas biofilm growth suppression – PAO1 strain, BacTiter-Glo luminescence, LB-PBS, primary screen (AID 1144); conditions: P. aeruginosa PAO1 biofilm, 12 h, higher = more signal
[4] = basal CRE-LacZ reporter activity in PC12 – cell-based, unstimulated, primary screen (AID 1145); conditions: no forskolin, luminescence, 4.5 h, higher = more signal, called active from +8 up or from −8 down
[5] = forskolin-driven CRE-LacZ activity in PC12 – cell-based, CRE-LacZ reporter, forskolin-stimulated, primary screen (AID 1146); conditions: luminescence, 4.5 h, higher = more signal, called active from +8 up or from −8 down;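 further: PC12 cells with 6xCRE LacZ reporter stimulated by forskolin 10 µM; beta-galactosidase reporter signal reflecting CREB driven transcription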
[6] = target: Streptavidin (Streptomyces avidinii) (UniProt P22629); assay: compounds binding control protein streptavidin – biophysical, small-molecule microarray, 635/667 nm fluorescence, artefact control for SMM compound annotation, primary screen (AID 1147); conditions: higher = more signal;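 further: signal reflects streptavidin binding to arrayed compounds as a control protein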
Sequence of Streptavidin (Streptomyces avidinii) (P22629 whole entry, looked up): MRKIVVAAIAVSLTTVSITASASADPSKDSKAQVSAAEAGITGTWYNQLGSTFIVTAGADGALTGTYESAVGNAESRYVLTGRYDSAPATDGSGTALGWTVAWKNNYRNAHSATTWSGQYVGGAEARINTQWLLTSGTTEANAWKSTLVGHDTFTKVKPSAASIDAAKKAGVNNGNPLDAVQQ

[7] = probe aInhba binding on compound microarray – biochemical, small-molecule microarray, 635/667 nm fluorescence, primary screen (AID 1148); conditions: higher = more signal;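 further: score merges 667nm spot fluorescence with signal-to-noise for antibody binding to printed compounds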
Torsin-1A (Homo sapiens) [8] = target: Torsin-1A (Homo sapiens) (UniProt O14656); assay: TOR1A wild-type binding on microarray – cell lysate, small-molecule microarray, lysate, 635/667 nm, primary screen (AID 1149); conditions: COS7 hTOR1A-WT lysate, 635 nm fluorescence, higher = more signal
Sequence of Torsin-1A (Homo sapiens) (O14656 whole entry, looked up): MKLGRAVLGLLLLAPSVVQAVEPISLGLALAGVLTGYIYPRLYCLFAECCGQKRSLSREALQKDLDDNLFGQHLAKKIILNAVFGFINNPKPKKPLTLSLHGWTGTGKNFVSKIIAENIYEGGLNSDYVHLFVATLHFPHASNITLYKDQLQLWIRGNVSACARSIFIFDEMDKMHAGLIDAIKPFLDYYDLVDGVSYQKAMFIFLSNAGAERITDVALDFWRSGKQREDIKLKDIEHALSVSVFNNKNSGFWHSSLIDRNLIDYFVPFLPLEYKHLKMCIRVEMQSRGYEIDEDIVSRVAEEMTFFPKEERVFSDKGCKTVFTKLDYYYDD

Torsin-1A (Homo sapiens) [9] = target: Torsin-1A (Homo sapiens) (UniProt O14656); assay: torsin A mutant lysate binding on microarrays – cell lysate, small-molecule microarray, COS7 lysate, 635/667 nm fluorescence, primary screen (AID 1150); conditions: COS7 hTOR1A mutant lysate, 635 nm fluorescence, higher = more signal;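 further: score pools 667 nm emission and signal to noise measuring lysate protein binding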
[10] = test system: Sonic hedgehog protein (Shh); assay: Sonic hedgehog microarray binding compounds – biochemical, small-molecule microarray, 635/667 nm fluorescence, primary screen (AID 1151); conditions: 635 nm fluorescence, higher = more signal;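 further: Shh protein binding to compounds spotted on small-molecule microarray slides; score combines spot fluorescence intensity with signal-to-noise across triplicate slides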
[11] = optical density shifts of acrAB sulA E. coli – strain DRC41, OD650, 48 h, E. coli filamentation inducer project, primary screen (AID 1152); conditions: higher = more signal, called active from +8 up or from −8 down;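 further: E. coli MC1000 strain DRC41 lacking acrAB efflux pump and sulA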
[12] = probe aLefty1 binding on compound microarray – biochemical, small-molecule microarray, 635/667 nm fluorescence, primary screen (AID 1153); conditions: higher = more signal;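 further: score merges spot fluorescence with signal-to-noise ratio from the scanned slide images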
[13] = plasmodial surface anion channel blockers, osmotic lysis – cell-based, P. falciparum Indochina, OD700, 1 h, primary screen (AID 1154); conditions: P. falciparum Indochina infected RBC osmotic lysis, higher = more signal, called active from +8 up or from −8 down
[14] = plasmodial surface anion channel blockers, osmotic lysis – cell-based, P. falciparum Indochina, OD700, 2 h, primary screen (AID 1155);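 further: lysis reports solute entry through the parasite surface anion channel PSAC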; conditions: P. falciparum Indochina infected erythrocytes, higher = more signal, called active from +8 up or from −8 down
[15] = changes in parasitized red cell lysis, either direction – P. falciparum Indochina, OD700, 3 h, PSAC antagonist project, primary screen (AID 1156); conditions: P. falciparum-infected erythrocytes, osmotic lysis, higher = more signal, called active from +8 up or from −8 down
[16] = plasmodial surface anion channel blockers, osmotic lysis – cell-based, P. falciparum Indochina, OD700, 18 h, primary screen (AID 1157); conditions: P. falciparum Indochina infected erythrocytes, osmotic lysis OD700, 18 h; higher = more signal, called active from +8 up or from −8 down
[17] = S6 kinase pathway phospho-S6 level changes – cell-based, A549, cytoblot, luminescence, serum-stimulated, primary screen (AID 1158); conditions: 5 h, higher = more signal;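 further: serum-stimulated A549 lung adenocarcinoma cells; signal is phosphorylated S6 detected by cytoblot immunostaining with HRP secondary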
[18] = target: NADPH oxidase 2 (Homo sapiens) (UniProt P04839); assay: compounds shifting NOX2 Amplex Red fluorescence – cell-based, HEK293-NOX2, PMA-stimulated, NOX inhibitor project, primary screen (AID 1159); conditions: 45 min, higher = more signal, called active from +8 up or from −8 down; further: test concentration not given here
Sequence of NADPH oxidase 2 (Homo sapiens) (P04839 whole entry, looked up): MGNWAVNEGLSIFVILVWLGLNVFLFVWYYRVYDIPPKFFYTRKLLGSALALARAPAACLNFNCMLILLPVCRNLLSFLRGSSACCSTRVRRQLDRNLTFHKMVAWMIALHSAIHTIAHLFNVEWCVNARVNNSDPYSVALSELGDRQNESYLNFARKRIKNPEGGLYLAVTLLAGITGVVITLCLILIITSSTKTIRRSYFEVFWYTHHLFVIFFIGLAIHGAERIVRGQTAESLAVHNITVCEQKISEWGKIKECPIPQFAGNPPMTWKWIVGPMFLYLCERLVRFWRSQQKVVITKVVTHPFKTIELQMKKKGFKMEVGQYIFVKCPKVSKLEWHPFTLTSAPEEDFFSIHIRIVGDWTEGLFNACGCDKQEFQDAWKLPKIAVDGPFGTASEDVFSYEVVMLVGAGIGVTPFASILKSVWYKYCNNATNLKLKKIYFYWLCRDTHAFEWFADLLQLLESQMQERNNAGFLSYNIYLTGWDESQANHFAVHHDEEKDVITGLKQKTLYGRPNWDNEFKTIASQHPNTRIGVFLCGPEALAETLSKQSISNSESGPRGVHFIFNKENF

[19] = target: NADPH oxidase 4 (Homo sapiens) (UniProt Q9NPH5); assay: compounds shifting NOX4 Amplex Red fluorescence – cell-based, HEK293-NOX4, tetracycline-induced, NOX inhibitor project, primary screen (AID 1160); conditions: HEK293-NOX4, Amplex Red H2O2 fluorescence, 45 min; higher = more signal, called active from +8 up or from −8 down
Sequence of NADPH oxidase 4 (Homo sapiens) (Q9NPH5 whole entry, looked up): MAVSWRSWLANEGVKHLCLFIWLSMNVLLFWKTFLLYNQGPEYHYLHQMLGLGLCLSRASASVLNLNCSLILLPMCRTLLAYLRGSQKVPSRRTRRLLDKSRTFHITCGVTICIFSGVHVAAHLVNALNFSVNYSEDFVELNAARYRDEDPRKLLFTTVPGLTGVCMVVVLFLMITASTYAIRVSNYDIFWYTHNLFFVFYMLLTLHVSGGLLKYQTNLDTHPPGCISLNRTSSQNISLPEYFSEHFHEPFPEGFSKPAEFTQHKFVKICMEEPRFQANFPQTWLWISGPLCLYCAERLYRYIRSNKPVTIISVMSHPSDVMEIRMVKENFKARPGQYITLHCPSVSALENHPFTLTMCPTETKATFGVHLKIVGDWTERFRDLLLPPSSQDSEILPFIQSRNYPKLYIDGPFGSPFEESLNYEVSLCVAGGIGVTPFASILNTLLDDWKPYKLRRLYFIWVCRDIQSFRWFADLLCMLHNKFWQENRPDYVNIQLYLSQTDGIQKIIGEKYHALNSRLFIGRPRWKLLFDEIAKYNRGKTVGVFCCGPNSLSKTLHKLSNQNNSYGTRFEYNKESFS

[20] = target: NADPH oxidase 5 (Homo sapiens) (UniProt Q96PH1); assay: compounds shifting NOX5 Amplex Red fluorescence – cell-based, HEK293-NOX5, NOX inhibitor project, primary screen (AID 1161); conditions: HEK293-NOX5, ionomycin, 45 min, higher = more signal
Sequence of NADPH oxidase 5 (Homo sapiens) (Q96PH1 whole entry, looked up): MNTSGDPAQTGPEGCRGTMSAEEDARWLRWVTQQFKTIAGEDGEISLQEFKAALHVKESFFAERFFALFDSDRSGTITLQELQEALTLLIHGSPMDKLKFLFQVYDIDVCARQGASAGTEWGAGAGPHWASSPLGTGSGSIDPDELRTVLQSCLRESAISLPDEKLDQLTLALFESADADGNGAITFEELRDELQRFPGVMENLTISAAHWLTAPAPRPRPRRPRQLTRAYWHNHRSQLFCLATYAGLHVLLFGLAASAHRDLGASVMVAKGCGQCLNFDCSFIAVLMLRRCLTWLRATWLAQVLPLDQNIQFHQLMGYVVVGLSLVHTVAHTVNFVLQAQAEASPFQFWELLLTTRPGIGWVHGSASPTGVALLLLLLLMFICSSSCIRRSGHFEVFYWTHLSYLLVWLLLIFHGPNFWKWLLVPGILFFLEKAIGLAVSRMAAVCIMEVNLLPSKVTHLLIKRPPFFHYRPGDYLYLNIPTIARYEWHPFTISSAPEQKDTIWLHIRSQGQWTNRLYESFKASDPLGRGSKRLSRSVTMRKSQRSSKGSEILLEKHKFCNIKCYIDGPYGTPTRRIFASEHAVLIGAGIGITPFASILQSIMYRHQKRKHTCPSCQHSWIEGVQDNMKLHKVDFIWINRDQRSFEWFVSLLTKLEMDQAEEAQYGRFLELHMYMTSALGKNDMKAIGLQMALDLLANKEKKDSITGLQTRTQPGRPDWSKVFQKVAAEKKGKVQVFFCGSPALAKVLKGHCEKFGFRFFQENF

Structure (SMILES) | composite z-score [1] | z-score [2] | z-score [3] | z-score [4] | z-score [5] | composite z-score [6] | composite z-score [7] | composite z-score (Torsin-1A (Homo sapiens) [8]) | composite z-score (Torsin-1A (Homo sapiens) [9]) | composite z-score [10] | z-score [11] | composite z-score [12] | z-score [13] | z-score [14] | z-score [15] | z-score [16] | z-score [17] | z-score [18] | z-score [19] | z-score [20]
C=CCC(OC(C)=O)[C@@H]1[C@@H](N(Cc2ccc(-c3cccc(C(F)(F)F)c3)o2)C(=O)Cc2ccc(F)cc2)c2cc(OCCCO)ccc2N1C(=O)Cc1ccc2ccccc2c1 (stereo not given in full) | -0.268 | -0.229 (inactive) | -1.1 (inactive) | -0.374 (inactive) | 0.767 (inactive) | -0.426 | -0.114 | -0.761 | -0.673 | 0.404 | -0.985 (inactive) | 0.0919 | 1.1 (inactive) | 0.135 (inactive) | -0.554 (inactive) | -0.135 (inactive) | -0.37 | -1.03 (inactive) | 0.896 (inactive) | 0.736
COC(=O)[C@@]1(Cc2ccccc2)[C@H]2c3cc(C(=O)N(C)C)n(CCO)c3C[C@H]2CN1C(=O)c1ccccc1 | 0.518 | 0.254 (inactive) | 0.409 (inactive) | 0.583 (inactive) | -0.609 (inactive) | 2.16 | 0.329 | -0.212 | 0.133 | -0.611 | -1.65 (inactive) | 0.188 | -0.469 (inactive) | 0.19 (inactive) | -0.0157 (inactive) | 0.57 (inactive) | -0.935 | 0.714 (inactive) | 0.111 (inactive) | -0.912
[N-]=[N+]=Nc1ccccc1C[C@@]1(C(=O)NCc2ccccc2)N=C(c2ccc(OCCCO)cc2)O[C@@H]1c1ccccc1N=[N+]=[N-] | 0.897 | -5.79 (inactive) | -0.424 (inactive) | 0.596 (inactive) | -2.3 (inactive) | 0.905 | 0.767 | 0.123 | 0.388 | 0.473 | 0.0484 (inactive) | 0.399 | 31.4 (active) | 24.3 (active) | 2.08 (inactive) | 0.984 (inactive) | 1.38 | -4.79 (inactive) | -2.16 (inactive) | -1.67
CO[C@H]1O[C@H](CO)[C@@H](OC(=O)Nc2ccccc2)[C@H](OC(=O)Nc2ccccc2)[C@H]1OC(=O)Nc1ccccc1 | 0.664 | -4.39 (inactive) | -1.41 (inactive) | 1.04 (inactive) | -2.64 (inactive) | 0.0545 | 0.0343 | -0.196 | 1.07 | 0.78 | 0.492 (inactive) | 0.264 | 4.11 (inactive) | 1.04 (inactive) | 0.406 (inactive) | 0.912 (inactive) | 0.22 | -7.66 (inactive) | -1.15 (inactive) | -2.32
CC(=O)OCC1C2CC[C@H]3C(OCc4ccc(F)cc4C(F)(F)F)OC[C@]4(C)[C@H]3C2=C(CN4C(=O)OC(C)(C)C)[C@H](C)C1COC(C)=O (stereo not given in full) | 1.21 | -1.87 (inactive) | -0.212 (inactive) | 0.0075 (inactive) | 1.85 (inactive) | 1.16 | 0.196 | -0.172 | 1.67 | -1.24 | -2.4 (inactive) | 0.498 | 1.07 (inactive) | 0.678 (inactive) | 1.04 (inactive) | 0.593 (inactive) | -0.239 | -0.896 (inactive) | -2.29 (inactive) | -1.51
COC(=O)[C@@]1(Cc2ccc(F)cc2)[C@H]2c3cc(C(=O)N(C)C)n(CCc4ccc(O)c(O)c4)c3C[C@H]2CN1C(=O)c1ccccc1 | 0.643 | 0.395 (inactive) | -0.0598 (inactive) | 0.387 (inactive) | 1.4 (inactive) | 0.365 | 0.528 | 0.411 | 0.92 | -1.67 | -0.81 (inactive) | 0.162 | 0.183 (inactive) | 0.194 (inactive) | 0.248 (inactive) | 0.494 (inactive) | 0.407 | -0.168 (inactive) | -1.31 (inactive) | -0.966
C=C(/C(=C/C[C@@H](OC(C)=O)c1cccc(OCCO)c1)c1cnc2ccccc2c1)C(C)C | 1 | -1.69 (inactive) | -1.04 (inactive) | 0.769 (inactive) | 1.32 (inactive) | 0.208 | 0.0013 | 1.83 | 1.29 | 2.05 | 0.509 (inactive) | 0.0582 | 12.5 (active) | 2.52 (inactive) | 1.24 (inactive) | 0.895 (inactive) | 0.328 | -1.71 (inactive) | -0.885 (inactive) | -1.73
C[N+](C)(C)CCCC[C@@H]1NC(=O)[C@H]2C[C@@H](C(=O)NCCCCCNC(=O)CS)[C@@H](c3cccc(OCCO)c3)N2C1=O | 0.0448 | -0.907 (inactive) | 0.236 (inactive) | 0.13 (inactive) | 0.487 (inactive) | 0.474 | -0.176 | 0.116 | 0.653 | 0.602 | 0.19 (inactive) | 0.144 | 1.59 (inactive) | -0.0251 (inactive) | -0.89 (inactive) | 0.204 (inactive) | -0.0362 | 1.94 (inactive) | 0.816 (inactive) | 1.35
CC(C)C[C@H]1NC(=O)C([C@@H](C)OCc2ccccc2)NC(=O)[C@@]23C(=O)N[C@@H](Cc4ccccc4)C2[C@H](C)[C@@]2(C)O[C@H]2C3/C=C/C/C=C\CNC1=O (stereo not given in full) | 0.0872 | -1.63 (inactive) | 0.727 (inactive) | 0.839 (inactive) | -0.566 (inactive) | 0.0874 | 0.242 | -0.125 | 0.519 | 1.62 | -0.629 (inactive) | 0.0361 | 1.44 (inactive) | -0.387 (inactive) | -0.0195 (inactive) | 0.0591 (inactive) | 0.298 | 0.569 (inactive) | 0.742 (inactive) | -2.51
